Measurements reported in PubChem BioAssay (EPA / NIEHS).
Where “and” joins values, the source holds several entries; their conditions need not be identical. Equal entries are not always repeated. A structure can be active in one record and inactive in another. Calls of active or inactive are those of the source. How the source made its calls: active means hit-call score of the fitted dose curve at least 0.9, where 1 is the maximum; inactive means score below 0.9.

Assay: BSK_BT_Bcell_Proliferation: Viability Assessment in the BioMAP Diversity Plus: BT Assay for B cell Proliferation (AID 2284227)
Conditions: primary human B cells with PBMC
Procedure: BSK_BT is a cell-based, multiplexed-readout assay that uses B cell and peripheral blood mononuclear cells, a human vascular primary cell co-culture, with measurements taken at 24 hours after chemical dosing in a microplate: 96-well plate.BSK_BT_Bcell_Proliferation is an assay component measured in the BSK_BT assay. It measures protein content, a form of viability reporter, as detected with absorbance signals by Sulforhodamine staining technology.Data from the assay component BSK_BT_Bcell_Proliferation was analyzed at the endpoint, BSK_BT_Bcell_Proliferation, in the positive analysis fitting direction relative to DMSO as the negative control and baseline of activity. Using a type of viability reporter, gain or loss-of-signal activity can be used to understand cellular changes in viability. To generalize the intended target to other relatable targets, this assay endpoint is annotated to the 'cell cycle' intended target family, where the subfamily is 'proliferation'.
The levels of cell surface (or secreted, indicated by the prefix "s") biomarker endpoints were measured by ELISA. Overt cytotoxicity to cells in confluent adherent cultures (all systems other than the BT system) was assessed by measuring total protein levels using sulforhodamine B (SRB) staining in parallel cultures at the time of biomarker measurements, indicated as SRB endpoints. For proliferation assays for adherent cell types, individual cell types are cultured at sub-confluence and relative cell numbers quantified by SRB staining at time points optimized for each system (48 h: 3C and CASM3C systems; 72 h: BT and HDF3CGF systems; 96 h: SAg system). SRB was performed by staining cells with 0.1% SRB after fixation with 10% TCA and reading wells at 560 nm.Viability and proliferation of PBMC (T cells) was quantified by Alamar Blue reduction for the SAg and BT systems. For PBMC viability (referred to as PBMC Cytotoxicity within the assay endpoint names), cells were plated (75,000/well in a 96-well plate) and then chemical samples added for 1 h before addition of activators, SEB and TSST-1 (20 ng/mL final concentration each). Cells were incubated for 90 h. Then, Alamar Blue (20 uL/well) (Invitrogen, Cat DAL1100) was added for 6 h, and the plates were read with a fluorescence microplate reader at 546/580 nm (excitation/emission). For PBMC proliferation, cells were plated and activated as above but incubated for only 16 h prior to addition of Alamar Blue. Plates were read after 6 h.

| Structure (SMILES) | outcome | AC50 |
| --- | --- | --- |
| NC(=O)C(F)(F)C(F)(F)F | inactive |  |
| COC(=O)C(F)(F)C(F)(F)OC(F)(C(F)(F)F)C(F)(F)OC(F)=C(F)F (stereo not given) | inactive |  |
| O=C(O)C(F)(F)OC(F)(F)C(F)(F)OC(F)(F)F | inactive | 12.6 µM (active) |
| CCCCC(CC)COP(=O)(Oc1ccccc1)Oc1ccccc1 (stereo not given) |  | 31.3 µM (active) |
| O=S1(=O)OCC2C(CO1)C1(Cl)C(Cl)=C(Cl)C2(Cl)C1(Cl)Cl (stereo not given) |  | 25.9 µM (active) |
| CCCCOCCOP(=O)(OCCOCCCC)OCCOCCCC | inactive |  |
| O=c1ssc(Cl)c1Cl |  | 6.31 µM (active) |
| O=P(OCC(Br)CBr)(OCC(Br)CBr)OCC(Br)CBr (stereo not given) |  | 23.9 µM (active) |
| CC(C)(C)c1ccccc1OP(=O)(Oc1ccccc1)Oc1ccccc1 |  | 28.6 µM (active) |
| Nc1ccc([N+](=O)[O-])cc1Cl | inactive |  |
| CCOP(=S)(OCC)SCSc1ccc(Cl)cc1 | inactive |  |
| COP(N)(=S)OC | inactive |  |
| OCC(F)(F)OC(F)(F)C(F)(F)OC(F)(F)CO | inactive |  |
| OCC(F)(F)OC(F)(F)C(F)(F)OC(F)(F)C(F)(F)OC(F)(F)CO | inactive |  |
| O=C(O)C(F)(F)C(F)(F)C(=O)O | inactive |  |
| CCOP(=S)(NC(C)C)Oc1ccccc1C(=O)OC(C)C (stereo not given) | inactive |  |
| Cc1ccc2c(c1N)C(=O)c1ccccc1C2=O | inactive |  |
| CCCCC(CC)COC(=O)c1c(Br)c(Br)c(Br)c(Br)c1C(=O)OCC(CC)CCCC (stereo not given) | inactive |  |
| CCOP(=S)(OCC)SCn1nnc2ccccc2c1=O | inactive |  |

| Structure (SMILES) | outcome | AC50 |
| --- | --- | --- |
| FC(F)(F)C(F)(C(F)(F)F)C(F)(F)C(F)(F)CC1CO1 (stereo not given) | inactive |  |
| COP(=O)(O)OC | inactive |  |
| N#Cc1cc([N+](=O)[O-])ccc1N | inactive |  |
| O=C(O)C(F)(F)OC(F)(F)C(F)(F)OC(F)(F)C(=O)O | inactive |  |
| Cc1c([N+](=O)[O-])cc2c(c1[N+](=O)[O-])C(C)(C)CC2(C)C |  | 20 µM (active) |
| CC(O)C(F)(F)C(F)(F)F (stereo not given) | inactive |  |
| O=C(O)C(F)(OC(F)(F)C(F)(F)C(F)(F)F)C(F)(F)F (stereo not given) | inactive | 220 nM (active) and 291 nM (active) |
| C=CC(=O)OCC(F)(F)C(F)F |  | 22.3 µM (active) and 36.2 µM (active) |
| CCOP(=S)(S)OCC | inactive |  |
| O=S(=O)(F)C(F)(F)C(F)(F)C(F)(F)C(F)(F)C(F)(F)C(F)(F)C(F)(F)C(F)(F)F | inactive |  |
| CC(C)Nc1ccc(Nc2ccccc2)cc1 |  | 2.3 µM (active) |
| OCC(F)(F)OC(F)(F)C(F)(F)OC(F)(F)C(F)(F)OC(F)(F)F |  | 22.6 µM (active) and 52.7 µM (active) |
| ClC(Cl)=C(c1ccc(Cl)cc1)c1ccccc1Cl |  | 34.4 µM (active) |
| C=CC(=O)OCC(CC)(COC(=O)C=C)COC(=O)C=C |  | 2.36 µM (active) |
| CC(Cl)CN(C)C (stereo not given) | inactive |  |
| O=C(O)C=CC(F)(C(F)(F)F)C(F)(F)F | inactive |  |
| N#Cc1c(-c2ccc(Cl)cc2)[nH]c(C(F)(F)F)c1Br |  | 2.37 µM (active) |
| CCOP(=S)(OCC)SCS(=O)(=O)CC | inactive |  |
| c1ccc2c(c1)sc1ccccc12 | inactive |  |
